# Assay results as given in PubChem BioAssay (NCI).
# The panel holds about 83,000 compounds, 20% with a hit somewhere; the sample as a whole holds those more often.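 Interpretation: 100, growth as untreated; towards 0, rising growth inhibition; 0, no net growth; 0 to -100, cell death. Compounds scoring below 10 were considered active.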 Values without a mark were called inactive. Calls of active or inactive are those of the source.
# Tested on: SR leukemia
# Experiment: NCI-60 one-dose screen, 48 h (100 = growth as untreated, 0 = no growth, -100 = all killed)
# Settings: 10 µM unless noted
row,Compound,growth
1,COc1ccc(-c2n[nH]nc2-c2cc3ccccc3s2)cc1O,18.6%
2,Cn1cc(-c2csc(-c3c[nH]c4ccc(F)cc34)n2)c2cccnc21,27.2%
3,Nc1c(C(=O)Nc2cccc(Br)c2)sc2nc3c(cc12)C(=O)CCC3,13.7%
4,COc1cc(/C=N/Nc2ncnc3c2c(C)nn3-c2ccc(F)cc2)ccc1O,77%
5,Nc1ccccc1NC(=O)c1ccc(CN2CCC/C(=C\c3ccccn3)C2=O)cc1,14.1%
6,Cc1ccccc1-c1nc(C(Cl)Cl)nc2cc(-c3ccccc3)nn12,50.2%
7,N#CC1=C(N)Oc2ccc3ccccc3c2C1c1ccccc1 (centres undefined),25.1%
8,Cc1csc(-c2ccc3c(c2)COC3(CCCN(C)C)c2ccc(F)cc2)c1 (centres undefined),-3.41% (active)
9,O=C(O)c1cccc2c1Cc1cc([N+](=O)[O-])ccc1-2,89%
10,COc1ccc(C2C(C#N)=C(N)Oc3c2sc2c(F)cccc32)cc1 (centres undefined),11.6%
11,CCCCCCCCNc1cccc2c1C(=O)c1ccccc1C2=O,108%
12,CC1(C)CC[C@]2(CO)CC[C@]3(C)C(=CC[C@@H]4[C@@]5(C)CC[C@H](NCO)C(C)(C)[C@@H]5CC[C@]43C)[C@@H]2C1,-34.7% (active)
13,CNC(=O)c1cc(Oc2ccc3nc(NC(=O)Nc4ccc(Cl)cc4)sc3c2)ccn1,42.7%
14,O=C(c1ccccc1)C(CN1CCOCC1)c1ccccc1 (centres undefined),-0.205% (active)
15,NCCn1cc(-c2nc(-c3c[nH]c4ncccc34)cs2)c2ccccc21,62.6%
16,COc1cc(-c2cc(-c3nc4cc(Cl)c(Cl)cc4[nH]3)[nH]n2)cc(OC)c1OC,54.5%
17,CC1(n2nnnc2N2CCCN(c3ncccc3N)CC2)CCC1,79.1%
18,C=CC(=O)N[C@H](Cc1ccc(-c2cc(Cl)cc(Cl)c2)cc1)[C@H](O)[C@@H](O)C(=O)O,81.6%
19,N#CC1=C(N)Oc2c(sc3c(F)cccc23)C1c1ccc(Cl)cc1 (centres undefined),10.8%
20,COc1ccccc1CNc1nc(N)nc2[nH]c3ccc(O)cc3c12,4.16% (active)

row,Compound,growth
1,CCC(c1ccc(OC)cc1)C(CC)c1ccc(O)c(CN2CCCCC2)c1 (centres undefined),-3.74% (active)
2,C/C(=N\Nc1cc(C)c2cc(C)ccc2n1)c1ccccn1,0.29% (active)
3,Cn1cc(-c2csc(-c3c[nH]c4ccccc34)n2)c2cccnc21,27.4%
4,Oc1ccc(Nc2ccccc2)cc1,94.2%
5,Nc1c(C(=O)Nc2cccc(Cl)c2)sc2ncc(Cl)cc12,66.3%
6,C(=C\c1c[nH]c2ccccc12)/c1ccc2ccccc2n1,67.5%
7,COc1ccc(-c2nc3ccccn3c2-c2nc3ccc(Cl)cc3[nH]2)cc1,70.3%
8,CC/C(=N/NC(N)=O)c1ccccc1,110%
9,Cc1ccsc1-c1ccc2c(c1)COC2(CCCN(C)C)c1ccc(F)cc1 (centres undefined),-4.74% (active)
10,NS(=O)(=O)c1ccc(CCNC(=O)/C=C/c2ccc(Cl)cc2)cc1,75.6%
11,Cc1ccc(N(CC(=O)Nc2ccc(S(=O)(=O)N3CCC(N4CCCC4)CC3)cc2)S(=O)(=O)c2ccc(Cl)cc2)cc1,-29.5% (active)
12,CC1(C)NCCC[C@]2(C)[C@H]3CC[C@@H]4[C@H]5[C@H](C(=O)/C=C/c6ccccn6)CC[C@]5(CO)CC[C@@]4(C)[C@]3(C)CC[C@@H]12,-19.6% (active)
13,Fc1ccc2nc(-c3cc(-c4ccc5c(c4)OCO5)n[nH]3)[nH]c2c1,10%
14,O=C(NC(Cc1cn(Cc2ccccc2)cn1)C(=O)O)OCC1c2ccccc2-c2ccccc21 (centres undefined),85.1%
15,Cc1cc(Cl)nc(N(CCCNc2ccnc3cc(Cl)ccc23)Cc2ccco2)n1,-13.7% (active)
16,COc1cc(-c2cc3ncccc3c3nc(OCCN(C)C)c4cccnc4c23)cc(OC)c1OC,8.77% (active)
17,O=C1CNCCN1,102%
18,c1ccc2[nH]c(-c3ccc(Nc4nc(N5CCCCC5)nc(N5CCOCC5)n4)cc3)nc2c1,9.79% (active)
19,NC1=NN=C2N(N)C(=O)c3cnn(-c4ccccc4)c3N2c2nc(-c3ccccc3)cc(-c3ccccc3)c21,103%
